Measurements reported in the supplement of paper PMC6555819.

Legend:
Assay in all cases: PBM binding z-score (relative to random genomic background probes); higher = stronger binding; sequences stand for … in GC…GCGATTGACAGCGTAGAATGAAGG
[1] = system: FXR:RXRa (NR concentration 270 nM, RXRa partner concentration 90 nM)
Outline: (§1)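 On custom Agilent 4×180K arrays, double-stranded probes with 34-nt variable regions carried direct-repeat seeds, single-nucleotide variants, half-site ablations or random human genomic background. Ligand-free nuclear receptor dimers were applied for 1 h, and binding was read with antibodies against each partner (one per run). Binding z-scores come from regression-normalized fluorescence, with the random background probes as reference.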

[2] = system: LXRa:RXRa (NR concentration 270 nM, RXRa partner concentration 90 nM)
Outline: as §1

[3] = system: LXRa homodimer (NR concentration 270 nM)
Outline: as §1

[4] = system: LXRb:RXRa (NR concentration 270 nM, RXRa partner concentration 90 nM)
Outline: as §1

[5] = system: LXRb homodimer (NR concentration 270 nM)
Outline: as §1

[6] = system: PPARa:RXRa (NR concentration 270 nM, RXRa partner concentration 90 nM)
Outline: as §1

[7] = system: PPARg:RXRa (NR concentration 180 nM, RXRa partner concentration 90 nM)
Outline: as §1

[8] = system: PPARg:RXRa 270nM:90nM, anti-RXR (NR concentration 270 nM, RXRa partner concentration 90 nM)
Outline: as §1

[9] = system: PPARg:RXRa 30nM:10nM, anti-RXR (NR concentration 30 nM, RXRa partner concentration 10 nM)
Outline: as §1

[10] = system: PPARg:RXRa 90nM:30nM, anti-RXR (NR concentration 90 nM, RXRa partner concentration 30 nM)
Outline: as §1

[11] = system: PPARg:RXRa DBDmut IVT, anti-RXR (DBD mutation: RXRa K156A/R161A, NR concentration 270 nM, RXRa partner concentration 90 nM)
Outline: as §1

[12] = system: PPARg:RXRa IVT, anti-PPARg (NR concentration 270 nM, RXRa partner concentration 90 nM)
Outline: as §1

[13] = system: PPARg DBDmut:RXRa IVT, anti-PPARg (DBD mutation: PPARg1 K132A/R137A, NR concentration 270 nM, RXRa partner concentration 90 nM)
Outline: as §1

[14] = system: PPARg DBDmut IVT, anti-PPARg (DBD mutation: PPARg1 K132A/R137A, NR concentration 270 nM)
Outline: as §1

[15] = system: PPARg homodimer (NR concentration 180 nM)
Outline: as §1

[16] = system: PXR:RXRa (NR concentration 270 nM, RXRa partner concentration 90 nM)
Outline: as §1

[17] = system: PXR homodimer (NR concentration 270 nM)
Outline: as §1

[18] = system: RARa:RXR (NR concentration 270 nM, RXRa partner concentration 90 nM)
Outline: as §1

[19] = system: RARa homodimer (NR concentration 270 nM)
Outline: as §1

[20] = system: RARb:RXRa (NR concentration 270 nM, RXRa partner concentration 90 nM)
Outline: as §1

Row | Sequence | PBM binding z-score [1] | PBM binding z-score [2] | PBM binding z-score [3] | PBM binding z-score [4] | PBM binding z-score [5] | PBM binding z-score [6] | PBM binding z-score [7] | PBM binding z-score [8] | PBM binding z-score [9] | PBM binding z-score [10] | PBM binding z-score [11] | PBM binding z-score [12] | PBM binding z-score [13] | PBM binding z-score [14] | PBM binding z-score [15] | PBM binding z-score [16] | PBM binding z-score [17] | PBM binding z-score [18] | PBM binding z-score [19] | PBM binding z-score [20]
1 | TTACCAAGGTGAAGGTCTTTGATCCCTCTGTAGA | 0.557 | 0.55 | -0.405 | 0.371 | -0.742 | 1.64 | 1.37 | 2.45 | 0.89 | 2.12 | 1.88 | 3.26 | -0.214 | 0.0438 | 0.225 | 0.389 | -0.43 | 0.847 | -0.184 | 1.65
2 | CGAACGAGGGCATGAGTTGGTAGCAAATGCCGAT | 0.159 | 0.0461 | -0.707 | -0.2 | -1.32 | 1.06 | 0.849 | 0.827 | 0.00769 | 0.471 | 2.72 | 1.66 | 0.738 | -0.612 | -0.306 | 0.171 | -0.43 | 0.384 | -0.55 | 1.81
3 | CCTTACGGGTCACTGACAGGTTATAGAATTTGGA | 5.11 | 4.02 | 0.265 | 3.45 | 0.0176 | 4.89 | 4.24 | 4.49 | 1.75 | 3.35 | 3.42 | 3.6 | 1.19 | 0.387 | 2.22 | 3.68 | 0.414 | 4.32 | 1.29 | 3.93
4 | CAAACTAGGTCAAGAGTTCAAAGTCCGCTTCCCG | 5.67 | 5.69 | 6.24 | 4.15 | 1.05 | 6.1 | 9.08 | 7.81 | 6.8 | 8.19 | 8.53 | 8.57 | 5.05 | 5.84 | 7.86 | 6.27 | 10.5 | 6.61 | 2.65 | 4.74
5 | GCAGACAGGTGAAACGCAGGTAACTCAGGGTGGC | -0.388 | 0.00311 | -0.515 | -0.48 | -1 | 0.864 | 0.383 | -0.117 | -0.52 | -0.467 | 0.989 | 0.639 | -1.03 | -0.587 | -0.666 | -0.437 | -0.625 | 0.284 | -0.853 | 0.575
6 | ATCTCTTGGTAACCAAGTTCAGTGAATGCCGAAC | 0.478 | 1.31 | 0.59 | 1.22 | 0.681 | 0.472 | 0.0645 | 0.369 | -0.134 | 0.145 | -0.417 | 0.552 | 0.44 | 0.768 | 0.28 | 1.92 | 2.1 | 0.475 | -0.473 | 0.956
7 | ATCTCTAGGTAAGACTCAGTTCACTGAAGAACGC | 0.642 | 0.841 | 0.58 | 0.734 | 0.669 | 0.739 | 0.313 | 0.623 | 0.222 | 0.475 | 1.88 | 1.2 | 0.951 | 1.23 | 0.997 | 1.71 | 1.12 | 1.01 | 0.789 | 0.577
8 | TTACCAAGGTGCAGGTCGTTGATCCCTCTGTAGA | 0.967 | 1.17 | 0.154 | 0.819 | -0.626 | 0.827 | -0.238 | 0.806 | 0.416 | 0.733 | -0.00827 | 0.492 | -0.281 | -1.32 | -0.014 | 0.4 | 0.135 | 0.7 | -0.516 | 0.624
9 | AGTCAAAGTTCACAAGGTAACGTAAGATTCAGCT | 6.12 | 5.7 | 3.55 | 3.65 | 1.1 | 4.75 | 6.96 | 6.42 | 3.67 | 5.78 | 0.681 | 3.67 | 1.19 | 0.956 | 3.05 | 4.78 | 2.84 | 4.51 | 2.08 | 4.82
10 | GATACAGTGTCAAGGCCAGAGTACGCGTATTGAT | -0.101 | -0.189 | -0.775 | -0.147 | -0.421 | 0.43 | 0.593 | 0.129 | -0.172 | -0.0433 | 0.318 | 0.795 | 0.0882 | 0.292 | 0.275 | -0.0079 | 0.246 | 0.272 | -0.156 | 1.46
11 | TCTTGTAGATCAACAGAAGGTTAAGAAAGATCGA | 0.396 | 1.11 | 0.0845 | 0.953 | -0.0831 | 1.27 | 0.104 | 1.35 | 2.82 | 2.04 | 2.05 | 0.787 | 0.882 | 0.062 | -0.0281 | 0.812 | 0.0567 | 0.954 | -0.338 | 0.701
12 | TCTAGTTGGTCAAAGGTTACACACTCGAAATGCG | 2.63 | 3.13 | 1.38 | 3.04 | 0.929 | 5.08 | 9.84 | 8.86 | 8.99 | 9.47 | 3.09 | 4.81 | 1.41 | 2.3 | 3.48 | 3.45 | 1.04 | 4.79 | 2.25 | 2.88
13 | AGACTGAGGTTATACGTAGATCAGGGAAGAAAGT | 1.99 | 2 | 0.184 | 1.55 | -0.196 | 2.58 | 0.936 | 0.937 | 0.367 | 0.756 | 0.425 | 0.435 | 0.201 | 0.0103 | 0.623 | 1.09 | 0.133 | 1.68 | 0.064 | 1.46
14 | CCTGACGGGTCAAGGTTATAGCACGGGTGGTACG | 4.36 | 2.88 | 0.0717 | 2.21 | -0.369 | 4 | 2.54 | 2.92 | 0.472 | 1.61 | 0.0106 | 1.52 | -0.561 | -0.647 | 1.94 | 2.74 | 0.233 | 3.65 | 0.717 | 3.78
